Bioassay records: PubChem, Sanford-Burnham Center for Chemical Genomics
KKLEB tox: cytotoxicity in KKLEB CF airway cells, primary screen, cytotoxicity control for CF NF-kB inhibitor project, cell-based, uHTS, fluorescence assay plates | KKLEB CF airway cells viability, ATPlite luminescence, overnight; active compounds read low; cells stimulated with P. aeruginosa culture filtrate | activity change (cytotoxicity), % at 5 µM | 360,000 tested, 0.36% active;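 active = corrected activity change at or below -50% at 5 µM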
TROY NFkB inh: inhibitors of TROY-driven NF-kB signaling, primary screen, Q293 LMP1-TROYcd cells, NF-kB luciferase, uHTS | 360,000 tested, 0.98% active | Q293 LMP1-TROYcd NF-kB luciferase reporter, 4 h | inhibition, % at 10 µM;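 active = compounds whose plate-normalised and pattern-corrected inhibition of the luciferase reporter signal at the single screening dose is 50% or more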
Peg3 promoter: Peg3 promoter-driven luciferase inhibitors, primary screen, cell-based, HeLa, luciferase luminescence; AID 588405, 2011; inhibition, % at 20 µM; HeLa PEG-Prom luciferase reporter, overnight; 360,000 tested, 1.7% active;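 active = inhibition of at least 50% at 20 µM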
TWEAK Fn14 block: inhibitors of TWEAK-Fn14 signaling, primary screen, luciferase reporter cells, uHTS; inhibition, % at 10 µM; 360,000 tested, 2% active; AID 1159606, 2016; TWEAK-stimulated Fn14 reporter cells, luciferase luminescence, 8 h; in the data active = inhibition above about 50%
CF NFkB inh: inhibitors of PAF-induced NF-kB signaling, primary screen, cell-based, GFP fluorescence, uHTS | KKLEB NF-kB-GFP reporter, GFP fluorescence overnight | inhibition, % at 5 µM | 360,000 tested, 0.86% active | AID 588850, 2011;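 active = at least 50% inhibition at 5 µM, scaled per plate between neutral and stimulator controls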;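 also: PAF is a Pseudomonas aeruginosa culture filtrate used as stimulus; plate controls were PAF-stimulated DMSO wells for no effect and unstimulated DMSO wells for full effect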
HIF-2a inh: HIF-2a reporter inhibitors, primary screen, luminescence, 786-0 RCC cells; 786-0 RCC cells HIF-2a reporter, luciferase luminescence, overnight; AID 624352, 2012; inhibition, % at 18.8 µM; 360,000 tested, 0.72% active;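 active = inhibition of the luminescence signal of 40% or more relative to plate controls, in a single-dose primary screen at 18.75 µM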
Starred values were filed as active, the others as inactive; . = no result given. Shown are actives, neighbours in structure and some others; about 4% of the full set was active somewhere.

SMILES | KKLEB tox | TROY NFkB inh | Peg3 promoter | TWEAK Fn14 block | CF NFkB inh | HIF-2a inh
COc1cccc(CNC(=S)Nc2ccc3c(c2)c(=O)n(C)n3Cc2ccccc2)c1 | 10 | 21 | 2 | 15 | -9 | -10
c1coc(CN(Cc2ccco2)c2ncnc3c2oc2ccccc23)c1 | -2 | 18 | 38 | 66* | 15 | 17
CCCCOC(=O)c1ccc(NC(=S)N2CCN(c3ncc4c(=O)c(C(=O)O)cn(CC)c4n3)CC2)cc1 | 18 | 27 | -6 | 63* | 36 | 14
Cc1ccc(OCC(=O)N/N=C\c2cccn2C)c([N+](=O)[O-])c1 | 5 | -16 | -166 | -19 | -10 | -154
O=C(O/N=C1\CCCc2ccccc21)c1cccs1 | 5 | 80* | -15 | -23 | 4 | -17
Cc1c(C#N)c(NC(=O)CCl)n(Cc2cccs2)c1C | -28 | 17 | 50 | 6 | 24 | 30
CCN(CC)c1nc(Oc2ccc(C(=O)NN)cc2)nc(Oc2ccc(C(=O)NN)cc2)n1 | -3 | 53* | -3 | -25 | -12 | 5
CC(=O)c1sc(NC(=O)C2(F)C(F)(F)C(F)(F)C(F)(F)C(F)(F)C2(F)F)nc1C | -52* | 62* | 39 | 65* | 65* | -26
CCN(CC(=O)Nc1ccc2c(c1)OCCO2)C(=O)COc1cc(C)ccc1Cl | -20 | -3 | -8 | 87* | 8 | -29
Cc1cc(NC(=O)CSc2nc3cc(Cl)ccc3c(=O)n2C(C)C)no1 | -27 | 2 | 25 | -16 | 30 | 20
CCOC(=O)C1C(=O)CC(=O)C(C(=O)OCC)C1c1ccc(O)cc1 (configuration not stated) | -5 | -10 | 2 | -4 | 14 | 7
Cc1ccc(Cc2c(-c3ccccc3)nc3c4ccccc4ccn23)cc1 | . | 67* | . | 59* | . | -56
CC1(S(=O)(=O)O)CC(=O)c2ccccc2C1=O (configuration not stated) | 28 | 45 | 10 | 18 | 69* | 32
CC1=CC(C)(C)N(S(=O)(=O)c2ccc(F)cc2)c2ccccc21 | -29 | -9 | 30 | 8 | 30 | 16
CCc1c(C)sc(NC(=O)c2cc(-c3ccc(OC)c(OC)c3)on2)c1C#N | 4 | -9 | 6 | 2 | 0 | 11
CCNC(=O)C1(C)CCN(C(=O)C(c2ccccc2)c2ccccc2)C1 (configuration not stated) | -2 | 10 | 10 | 24 | 12 | -1
CCC(=O)Nc1cccc(SC)c1 | -9 | -17 | 1 | 99* | -3 | -5
CCCCCc1cc(=O)oc2c(C(CCN3CCCC(C)C3)c3ccc4c(c3)OCO4)c(OC)cc(OC)c12 (configuration not stated) | -1 | -3 | 98* | 43 | 21 | 15
CCc1ccc(OC(=O)Nc2ccccc2)cc1 | 3 | -37 | -186 | -16 | -4 | -228
CN1C[C@@H]2C[C@@H](C3=Cc4cc(Cl)ccc4OC3)N3CCC[C@@]23C1=O | 6 | 6 | 8 | 7 | 0 | 12
Cc1ccc(C(=O)N/N=C\c2c(C)nn(-c3ccccc3)c2Cl)cn1 | -4 | -12 | -25 | 3 | 20 | -109
Cc1ccc(-c2csc(NC(=O)C3=NN(c4ccccc4)C(=O)CC3)n2)cc1 | -15 | 17 | -4 | 55* | -12 | -14
CS(=O)(=O)Cc1ccc(C(=O)NC2CCCc3ccccc32)cc1 (configuration not stated) | -1 | 2 | 22 | 17 | -7 | 0
C[C@@H]1CN([C@@H](C)CO)C(=O)c2cc(NC(=O)Nc3ccc(F)cc3)ccc2O[C@@H]1CN(C)Cc1ccc(Oc2ccccc2)cc1 | -9 | 25 | 80* | 44 | 18 | 1
CCOC(=O)C(Oc1ccc2c(-c3ccc(OC)cc3)cc(=O)oc2c1C)c1ccccc1 (configuration not stated) | -3 | 10 | 23 | 21 | 23 | 16
SMILES | KKLEB tox | TROY NFkB inh | Peg3 promoter | TWEAK Fn14 block | CF NFkB inh | HIF-2a inh
O=C(COC(=O)c1nc(Cl)ccc1Cl)c1ccc[nH]1 | -11 | 8 | -13 | -2 | 15 | -9
O=[N+]([O-])c1ccc(NC(c2ccccc2)c2ccc3cccnc3c2O)cc1 (configuration not stated) | -19 | 0 | 58* | 4 | 8 | 21
CCn1cc(C(=O)NCc2ccc3c(c2)OCO3)c(=O)c2cc(F)c(N3CCN(C(=O)c4ccco4)CC3)cc21 | 7 | 40 | 51* | 54* | -20 | 23
O=C(CCc1ccccc1)c1ccc2c(c1)OCCCO2 | -6 | -64 | -307 | 1 | -7 | -254
CCOc1ccc(C(=O)Nc2ccccc2-c2ccccc2)cc1Cl | 14 | 15 | -21 | -17 | -7 | -23
Cc1[nH]c(=O)c(C#N)cc1-c1csc(-c2ccccc2)n1 | 4 | -4 | 60* | -12 | -28 | 18
CCC(O)(CC)C(=O)NN(C(=O)CCl)c1ccccc1 | 2 | 2 | -6 | 23 | -7 | 0
COc1ccc(CCNc2cc(N3CCN(C(=O)c4ccccc4F)CC3)ccc2[N+](=O)[O-])cc1OC | -1 | 35 | 45 | 93* | 6 | -9
Cc1ccc(NC(=O)c2nc[nH]c2C(=O)NC2CCN(C(=O)OC(C)(C)C)CC2)cc1 | -1 | 2 | 19 | -5 | 5 | 3
O=C(CSCC(=O)N1CCCCC1)Nc1nc(-c2cccs2)cs1 | -13 | 7 | -72 | 8 | 0 | -98
COc1ccc(/C=C/c2c([N+](=O)[O-])c(=O)n(C)c(=O)n2C)cc1OC | 0 | -9 | 0 | -16 | 17 | 12
O=C(Nc1cc(Oc2ccc(Cl)cc2)cc([N+](=O)[O-])c1)c1ccco1 | -9 | 57* | -28 | 57* | 2 | -31
C(=C\CSc1nnnn1-c1ccccc1)/CSc1nnnn1-c1ccccc1 | -2 | -3 | 26 | 10 | 11 | 3
COC(=O)[C@H](C)NC(=O)Nc1ccc(S(N)(=O)=O)cc1 | 2 | 12 | -8 | 1 | 2 | 13
O=S1(=O)CCS(=O)(=O)C1c1ccccc1 | -11 | -10 | 7 | 17 | 20 | 6
COc1ccc(COc2ccsc2C(=O)Nc2ccc(Cl)c(Cl)c2)cc1 | -66* | -9 | 32 | -11 | 44 | -47
CCCOc1ccc(-c2nnc(-c3ccco3)o2)cc1 | 6 | 34 | -22 | 72* | -32 | -32
C[C@@H]1COc2cccc(N3CCC[C@@H]3CO)c2S(=O)(=O)N1 | . | 0 | . | 8 | . | 16
N=C(N)SCc1cn(-c2ccccc2)nc1-c1ccc(Br)cc1 | -5 | 9 | 108* | 1 | 16 | -23
CC(C)C[C@H]1CNC(=S)N1CC1CCCN1C[C@H](CC(C)C)N1C[C@H](Cc2ccc(O)cc2)N(CC2CCCCCC2)C1=S (some centres not stated) | -1 | 7 | 87* | 21 | 39 | -27
